# In PubChem BioAssay AID1345085 (National Center for Advancing Translational Sciences (NCATS), 2018):
# Results filed as inconclusive are left out. Calls of active or inactive are those of the source. The call rests on the fitted dose curve; in most records, active means well fitted cell-killing curve with a large enough effect; inconclusive means small, poorly fitted or top-dose-only effect, or effect the other way; inactive means no such curve, though single readings can be large or run the other way. *1 amine or outer side, *2 acyl side, *3 side chain or, on linkers, in order; H or OH if unused. Where a SMILES comes first, the peptide text is derived from it. Bridges are numbered along the chain shown (N, C = ends). Roman numbers before positions name the chains, in order. [ ]: non-standard residue; d: D form. Actinocin(9to1) = Cc1c2oc3c(C)ccc(C(=O)[*:1])c3nc-2c(C(=O)[*:2])c(N)c1=O; NMeV = CN[C@H](C(=O)O)C(C)C; Sar = CNCC(=O)O
# Tested on: HeLa
# Assay: Confirmatory qHTS for gynecologic anti-cancer compounds from libraries of approved drugs and bioactive compounds; further: nearly all actives have a fitted effect of over 55% in size
# Settings: gynecologic cancer cell panel viability, ATPlite luminescence, 48 h; series mostly up to 57.6 µM
# In short: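 ATPlite luminescence read-out of cell viability; IC50 from 11-point 1:3 titrations, 57.5 uM to 0.977 nM, 48 h compound exposure at 37 C, 5% CO2. Cells seeded at 1,000/well 16 h before dosing.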
# Potency means the concentration at half of the fitted maximal effect.
row,Structure (SMILES),Potency
1,CCN(CC)CCCC(C)Nc1ccnc2cc(Cl)ccc12 (stereo not given),inactive
2,CC(C)CC(=O)Nc1n[nH]c2c1CN(C(=O)C1CCN(C)CC1)C2(C)C,3.43 µM (active)
3,O=c1c(-c2ccc(O)cc2)coc2cc(O)cc(O)c12,12.2 µM (active)
4,CCS(=O)(=O)c1cccc(-c2cc(C(=O)NC3CCN(C)CC3)c(C)c3[nH]c4ncc(C)cc4c23)c1,0.476 µM (active)
5,CN1C(=O)C(Cc2c[nH]c3ccccc23)NC1=S (stereo not given),inactive
6,"Cc1c2oc3c(C)ccc(C(=O)N[C@@H]4C(=O)N[C@H](C(C)C)C(=O)N5CCC[C@H]5C(=O)N(C)CC(=O)N(C)[C@@H](C(C)C)C(=O)O[C@@H]4C)c3nc-2c(C(=O)N[C@@H]2C(=O)N[C@H](C(C)C)C(=O)N3CCC[C@H]3C(=O)N(C)CC(=O)N(C)[C@@H](C(C)C)C(=O)O[C@@H]2C)c(N)c1=O (I: T[dV]P[Sar][NMeV] / II: T[dV]P[Sar][NMeV]; ester I:1-I:C, II:1-II:C; linker I:N-II:N via Actinocin(9to1))",0.863 µM (active)
7,Cc1cc(C(C)Nc2ccccc2C(=O)O)c2nc(N3CCOCC3)cc(=O)n2c1 (stereo not given),17.2 µM (active)
8,COc1cc2c(c(OC)c1OC)-c1ccc(OC)c(=O)cc1[C@@H](NC(C)=O)CC2,0.178 µM (active)
9,CC(C)C[C@H](NC(=O)[C@H](Cc1ccccc1)NC(=O)c1cnccn1)B(O)O,6.11 µM (active)
10,COc1cc2nccc(Oc3ccc(NC(=O)C4(C(=O)Nc5ccc(F)cc5)CC4)cc3)c2cc1OC,13.7 µM (active)
